Results filed as inconclusive are left out. Activity calls are given as the source filed them. How the source made its calls: active means hit-call score of the fitted dose curve at least 0.9, where 1 is the maximum; inconclusive means response in the unintended direction; inactive means score below 0.9.
Assays:
[1] = test system: bovine Histamine 1 Receptor (H1), gene 281231; test: NVS_GPCR_bH1: NovaScreen (NVS) G Protein-Coupled Receptor Assay for bovine Histamine 1 Receptor (H1) (AID 2283246)
Method in brief: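 Radioligand displacement on bovine cerebellar membranes, 1 h after dosing, filter-based scintillation read-out; loss of signal vs DMSO. Duplicate single-concentration screen at 25 uM, then concentration-response up to 50 uM for hits.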

[2] = target: human Serotonin, 5-Hydroxytryptamine Receptor 2A (5HT2A), HTR2A (gene 3356) (UniProt P28223); test: NVS_GPCR_h5HT2A: NovaScreen (NVS) G Protein-Coupled Receptor Assay for human Serotonin, 5-Hydroxytryptamine Receptor 2A (5HT2A) (AID 2283249)
Sequence of human Serotonin, 5-Hydroxytryptamine Receptor 2A (5HT2A), HTR2A (gene 3356) (P28223 whole entry, looked up): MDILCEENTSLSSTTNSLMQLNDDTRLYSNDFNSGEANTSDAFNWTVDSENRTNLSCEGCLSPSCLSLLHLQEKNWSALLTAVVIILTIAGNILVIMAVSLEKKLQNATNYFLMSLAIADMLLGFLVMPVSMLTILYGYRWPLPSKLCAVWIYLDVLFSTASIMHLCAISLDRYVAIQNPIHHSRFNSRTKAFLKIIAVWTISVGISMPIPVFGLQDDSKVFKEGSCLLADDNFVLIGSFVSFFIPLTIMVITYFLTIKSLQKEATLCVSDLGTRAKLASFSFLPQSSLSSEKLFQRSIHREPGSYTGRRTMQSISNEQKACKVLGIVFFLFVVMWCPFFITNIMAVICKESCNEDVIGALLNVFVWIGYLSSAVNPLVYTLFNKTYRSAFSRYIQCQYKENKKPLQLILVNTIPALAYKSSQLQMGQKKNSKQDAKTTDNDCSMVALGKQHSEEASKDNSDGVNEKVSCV
Method in brief: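 Human cortex membranes, cell-free radioligand binding; filter-based scintillation read 1.5 h after dosing. Duplicate screen at 25 uM first; displacement of specific binding (loss of signal) versus DMSO.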

[3] = test system: guinea pig Muscarinic, Peripheral (Mperiperal) Receptor, Non-selective Binding, gene 100379235; test: NVS_GPCR_gMPeripheral_NonSelective: NovaScreen (NVS) G Protein-Coupled Receptor Assay for guinea pig Muscarinic, Peripheral (Mperiperal) Receptor, Non-selective Binding (AID 2283250)
Method in brief: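 Guinea pig bladder membranes, radioligand binding read 1 h after dosing by filter scintillation counting; loss of signal vs DMSO. Primary duplicate screen at 25 uM, then concentration-response up to 50 uM.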

[4] = target: human Serotonin, 5-Hydroxytryptamine Receptor 5A (5HT5A), HTR5A (gene 3361) (UniProt P47898); test: NVS_GPCR_h5HT5A: NovaScreen (NVS) G Protein-Coupled Receptor Assay for human Serotonin, 5-Hydroxytryptamine Receptor 5A (5HT5A) (AID 2283251)
Sequence of human Serotonin, 5-Hydroxytryptamine Receptor 5A (5HT5A), HTR5A (gene 3361) (P47898 whole entry, looked up): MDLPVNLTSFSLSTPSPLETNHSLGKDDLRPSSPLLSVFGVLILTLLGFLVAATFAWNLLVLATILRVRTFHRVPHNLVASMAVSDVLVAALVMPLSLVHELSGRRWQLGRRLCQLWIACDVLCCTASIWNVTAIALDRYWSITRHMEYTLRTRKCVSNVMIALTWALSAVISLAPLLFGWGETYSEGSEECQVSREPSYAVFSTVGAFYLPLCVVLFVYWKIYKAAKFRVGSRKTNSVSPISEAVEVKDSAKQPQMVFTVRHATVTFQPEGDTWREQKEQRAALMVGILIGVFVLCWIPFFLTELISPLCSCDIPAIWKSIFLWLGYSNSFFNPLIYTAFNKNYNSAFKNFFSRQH
Method in brief: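 Cell-free radioligand displacement binding on HEK293-derived membrane protein, 1 h incubation, filter-based scintillation counting. Primary screen in duplicate at 25 uM, actives followed in concentration series; loss of signal fitted versus DMSO.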

[5] = target: human Serotonin, 5-Hydroxytryptamine Receptor 6 (5HT6), HTR6 (gene 3362) (UniProt P50406); test: NVS_GPCR_h5HT6: NovaScreen (NVS) G Protein-Coupled Receptor Assay for human Serotonin, 5-Hydroxytryptamine Receptor 6 (5HT6) (AID 2283253)
Sequence of human Serotonin, 5-Hydroxytryptamine Receptor 6 (5HT6), HTR6 (gene 3362) (P50406 whole entry, looked up): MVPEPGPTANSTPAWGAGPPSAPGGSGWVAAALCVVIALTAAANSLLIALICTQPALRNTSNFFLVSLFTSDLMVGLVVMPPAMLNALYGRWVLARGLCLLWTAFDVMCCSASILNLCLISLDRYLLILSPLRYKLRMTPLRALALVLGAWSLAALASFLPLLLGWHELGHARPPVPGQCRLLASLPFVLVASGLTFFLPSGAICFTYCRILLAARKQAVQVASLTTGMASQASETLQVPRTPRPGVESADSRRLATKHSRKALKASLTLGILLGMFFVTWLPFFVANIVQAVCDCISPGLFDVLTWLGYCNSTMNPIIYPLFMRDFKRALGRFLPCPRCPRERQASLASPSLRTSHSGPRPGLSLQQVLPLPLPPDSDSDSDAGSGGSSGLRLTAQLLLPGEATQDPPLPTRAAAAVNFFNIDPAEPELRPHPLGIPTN
Method in brief: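 Radioligand binding to 5HT6 in HEK293-derived membranes, cell-free, 1 h after dosing; bound ligand measured by filter-based scintillation counting. Primary screen in duplicate at 25 uM; actives retested in concentration series.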

[6] = target: human Adenosine A1 Receptor (AdoRA1), ADORA1 (gene 134) (UniProt P30542); test: NVS_GPCR_hAdoRA1: NovaScreen (NVS) G Protein-Coupled Receptor Assay for human Adenosine A1 Receptor (AdoRA1) (AID 2283254)
Sequence of human Adenosine A1 Receptor (AdoRA1), ADORA1 (gene 134) (P30542 whole entry, looked up): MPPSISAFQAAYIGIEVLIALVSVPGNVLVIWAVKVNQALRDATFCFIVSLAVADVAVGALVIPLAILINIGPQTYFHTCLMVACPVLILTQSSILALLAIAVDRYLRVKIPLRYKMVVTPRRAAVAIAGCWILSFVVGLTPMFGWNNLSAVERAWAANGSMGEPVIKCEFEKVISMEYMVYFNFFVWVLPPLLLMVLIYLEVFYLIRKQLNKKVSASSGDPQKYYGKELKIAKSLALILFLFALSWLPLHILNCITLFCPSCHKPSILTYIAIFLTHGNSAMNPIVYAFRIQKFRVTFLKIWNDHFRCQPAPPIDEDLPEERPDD
Method in brief: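 Each chemical is first tested twice at 25 uM, actives later in dilution series, against a radioligand bound to human cortex membranes; after 1 h, filter-retained counts are compared with DMSO controls, lower signal indicating displacement.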

[7] = target: human Serotonin, 5-Hydroxytryptamine Receptor 7 (5HT7), HTR7 (gene 3363) (UniProt P34969); test: NVS_GPCR_h5HT7: NovaScreen (NVS) G Protein-Coupled Receptor Assay for human Serotonin, 5-Hydroxytryptamine Receptor 7 (5HT7) (AID 2283255);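 further: hits reduce specific radioligand binding relative to DMSO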
Sequence of human Serotonin, 5-Hydroxytryptamine Receptor 7 (5HT7), HTR7 (gene 3363) (P34969 whole entry, looked up): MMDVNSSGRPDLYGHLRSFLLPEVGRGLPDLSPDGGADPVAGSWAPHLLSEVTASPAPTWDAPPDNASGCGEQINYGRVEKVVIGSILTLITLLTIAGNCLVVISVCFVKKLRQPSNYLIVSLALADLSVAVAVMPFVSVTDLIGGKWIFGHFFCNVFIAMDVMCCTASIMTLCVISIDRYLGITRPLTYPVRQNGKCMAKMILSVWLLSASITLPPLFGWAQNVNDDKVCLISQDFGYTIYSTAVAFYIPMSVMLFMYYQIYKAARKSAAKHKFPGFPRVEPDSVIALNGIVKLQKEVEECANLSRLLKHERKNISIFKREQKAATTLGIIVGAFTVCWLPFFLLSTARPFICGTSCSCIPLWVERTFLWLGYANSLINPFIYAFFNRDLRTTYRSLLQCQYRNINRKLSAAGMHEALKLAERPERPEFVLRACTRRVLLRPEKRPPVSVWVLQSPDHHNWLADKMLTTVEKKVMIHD
Method in brief: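 Radioligand displacement on membranes from CHO cells expressing human 5HT7, 1 h incubation, filter-based scintillation counting. Primary screen used a single 25 uM concentration in duplicate; actives were followed up in concentration series.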

[8] = target: human Adenosine A2a Receptor (AdoRA2a), ADORA2A (gene 135) (UniProt P29274); test: NVS_GPCR_hAdoRA2a: NovaScreen (NVS) G Protein-Coupled Receptor Assay for human Adenosine A2a Receptor (AdoRA2a) (AID 2283256)
Sequence of human Adenosine A2a Receptor (AdoRA2a), ADORA2A (gene 135) (P29274 whole entry, looked up): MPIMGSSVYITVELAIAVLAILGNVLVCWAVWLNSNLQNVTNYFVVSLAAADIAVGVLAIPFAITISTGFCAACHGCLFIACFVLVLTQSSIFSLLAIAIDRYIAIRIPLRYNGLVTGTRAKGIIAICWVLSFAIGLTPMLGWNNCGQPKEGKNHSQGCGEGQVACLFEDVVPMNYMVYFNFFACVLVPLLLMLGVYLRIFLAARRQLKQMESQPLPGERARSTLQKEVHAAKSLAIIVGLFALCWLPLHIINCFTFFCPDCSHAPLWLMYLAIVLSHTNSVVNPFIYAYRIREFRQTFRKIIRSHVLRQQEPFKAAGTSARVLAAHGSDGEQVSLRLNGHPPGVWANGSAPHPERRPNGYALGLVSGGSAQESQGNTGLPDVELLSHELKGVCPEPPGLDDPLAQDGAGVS
Method in brief: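 Cell-free radioligand binding on membranes from HEK293 expressing the receptor; competitive displacement read 1.5 h after dosing by filter-based scintillation counting. Primary screen in duplicate at 25 uM; actives followed in concentration series, with DMSO as baseline.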

[9] = target: human Adrenergic, Beta 1 Receptor (Adrb1), ADRB1 (gene 153) (UniProt P08588); test: NVS_GPCR_hAdrb1: NovaScreen (NVS) G Protein-Coupled Receptor Assay for human Adrenergic, Beta 1 Receptor (Adrb1) (AID 2283258)
Sequence of human Adrenergic, Beta 1 Receptor (Adrb1), ADRB1 (gene 153) (P08588 whole entry, looked up): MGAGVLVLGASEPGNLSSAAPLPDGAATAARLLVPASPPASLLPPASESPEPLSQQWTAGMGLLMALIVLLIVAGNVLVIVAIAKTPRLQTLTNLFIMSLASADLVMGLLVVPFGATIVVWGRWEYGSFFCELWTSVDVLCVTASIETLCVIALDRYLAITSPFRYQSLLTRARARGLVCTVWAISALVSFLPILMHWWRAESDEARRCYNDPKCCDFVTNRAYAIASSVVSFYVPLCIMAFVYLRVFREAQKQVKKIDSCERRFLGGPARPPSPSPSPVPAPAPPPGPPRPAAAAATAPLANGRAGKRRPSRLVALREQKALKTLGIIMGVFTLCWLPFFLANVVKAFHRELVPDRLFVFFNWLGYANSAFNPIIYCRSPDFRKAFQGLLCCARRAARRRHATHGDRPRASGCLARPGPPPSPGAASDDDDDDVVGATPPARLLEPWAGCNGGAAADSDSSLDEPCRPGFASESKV
Method in brief: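 Cell-free radioligand displacement on receptor from human neuroepithelioma cells; 2 h after dosing, filter-based scintillation counting. Primary screen in duplicate at 25 uM, actives retested in concentration series; loss of signal vs DMSO baseline.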

[10] = target: human Adrenergic, Alpha 2c Receptor (Adra2C), ADRA2C (gene 152) (UniProt P18825); test: NVS_GPCR_hAdra2C: NovaScreen (NVS) G Protein-Coupled Receptor Assay for human Adrenergic, Alpha 2c Receptor (Adra2C) (AID 2283259)
Sequence of human Adrenergic, Alpha 2c Receptor (Adra2C), ADRA2C (gene 152) (P18825 whole entry, looked up): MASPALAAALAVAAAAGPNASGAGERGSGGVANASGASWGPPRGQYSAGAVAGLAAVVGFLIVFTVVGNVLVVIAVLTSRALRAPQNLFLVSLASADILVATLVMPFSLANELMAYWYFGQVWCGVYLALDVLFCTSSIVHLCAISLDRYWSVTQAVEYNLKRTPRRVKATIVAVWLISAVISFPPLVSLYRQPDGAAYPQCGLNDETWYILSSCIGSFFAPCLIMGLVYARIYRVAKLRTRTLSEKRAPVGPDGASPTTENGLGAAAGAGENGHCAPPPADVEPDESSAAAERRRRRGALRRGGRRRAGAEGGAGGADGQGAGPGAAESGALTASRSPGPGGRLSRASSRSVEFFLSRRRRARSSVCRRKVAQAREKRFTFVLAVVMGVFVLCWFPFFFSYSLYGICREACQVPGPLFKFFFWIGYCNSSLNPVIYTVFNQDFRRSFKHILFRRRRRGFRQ
Method in brief: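 Radioligand binding on Sf9-expressed receptor membranes, 1 h after chemical dosing, filter-based scintillation read-out. Loss of binding fitted positively versus DMSO; primary duplicate screen at 25 uM, actives retested in concentration series.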

[11] = target: human Adrenergic, Beta 3 Receptor (Adrb3), ADRB3 (gene 155) (UniProt P13945); test: NVS_GPCR_hAdrb3: NovaScreen (NVS) G Protein-Coupled Receptor Assay for human Adrenergic, Beta 3 Receptor (Adrb3) (AID 2283262)
Sequence of human Adrenergic, Beta 3 Receptor (Adrb3), ADRB3 (gene 155) (P13945 whole entry, looked up): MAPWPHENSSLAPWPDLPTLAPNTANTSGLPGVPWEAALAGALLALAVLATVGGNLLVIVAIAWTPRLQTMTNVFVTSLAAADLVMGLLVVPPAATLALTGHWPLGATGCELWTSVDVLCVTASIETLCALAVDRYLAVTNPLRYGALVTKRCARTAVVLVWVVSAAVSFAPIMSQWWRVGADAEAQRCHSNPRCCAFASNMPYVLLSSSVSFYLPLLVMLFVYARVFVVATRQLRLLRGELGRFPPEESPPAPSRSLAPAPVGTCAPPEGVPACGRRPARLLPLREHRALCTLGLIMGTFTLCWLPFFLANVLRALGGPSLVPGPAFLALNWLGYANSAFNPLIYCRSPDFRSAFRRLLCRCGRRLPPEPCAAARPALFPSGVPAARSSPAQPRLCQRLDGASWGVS
Method in brief: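 Membranes from SK-N-MC cells pretreated with isoproterenol and 8-bromo-cAMP were used in a radioligand competitive displacement binding assay. Binding was read by filter-based scintillation counting 1 hour after dosing. Primary screening was in duplicate at 25 uM, with concentration series in follow-up.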

[12] = target: human Adrenergic, Alpha 2A Receptor (Adra2A), ADRA2A (gene 150) (UniProt P08913); test: NVS_GPCR_hAdra2A: NovaScreen (NVS) G Protein-Coupled Receptor Assay for human Adrenergic, Alpha 2A Receptor (Adra2A) (AID 2283257)
Sequence of human Adrenergic, Alpha 2A Receptor (Adra2A), ADRA2A (gene 150) (P08913 whole entry, looked up): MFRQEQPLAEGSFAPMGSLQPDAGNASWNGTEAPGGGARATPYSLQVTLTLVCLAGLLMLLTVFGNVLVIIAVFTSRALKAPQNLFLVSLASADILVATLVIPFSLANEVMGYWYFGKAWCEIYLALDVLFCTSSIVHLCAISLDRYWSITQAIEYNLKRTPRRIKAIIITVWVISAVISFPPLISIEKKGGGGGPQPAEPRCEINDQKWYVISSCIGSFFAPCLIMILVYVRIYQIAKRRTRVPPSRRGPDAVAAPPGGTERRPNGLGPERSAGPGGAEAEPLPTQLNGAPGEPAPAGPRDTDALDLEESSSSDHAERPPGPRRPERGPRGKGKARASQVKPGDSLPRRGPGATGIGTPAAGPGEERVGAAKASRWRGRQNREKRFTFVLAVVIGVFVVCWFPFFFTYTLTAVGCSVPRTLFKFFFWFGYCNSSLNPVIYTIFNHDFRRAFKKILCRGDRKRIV
Method in brief: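 Radioligand filter-binding was run on HT29-derived membranes, cell-free, read by scintillation counting 1 h after dosing. Primary screening was in duplicate at 25 uM, with concentration series in follow-up. Loss of signal versus DMSO indicates displacement.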

[13] = target: guinea pig Leukotriene D4 Receptor (LTD4), CYSLTR1 (gene 100135514) (UniProt Q2NNR5); test: NVS_GPCR_gLTD4: NovaScreen (NVS) G Protein-Coupled Receptor Assay for guinea pig Leukotriene D4 Receptor (LTD4) (AID 2283248)
Method in brief: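 Radioligand displacement on guinea pig lung membranes, 1 h incubation, filtration and scintillation counting; DMSO as negative control. Duplicate 25 uM primary screen, then singleton concentration-response up to 50 uM.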

[14] = target: human Dopamine Receptor D4.4 (DRD4.4), DRD4 (gene 1815) (UniProt P21917); test: NVS_GPCR_hDRD4.4: NovaScreen (NVS) G Protein-Coupled Receptor Assay for human Dopamine Receptor D4.4 (DRD4.4) (AID 2283264)
Sequence of human Dopamine Receptor D4.4 (DRD4.4), DRD4 (gene 1815) (P21917 whole entry, looked up): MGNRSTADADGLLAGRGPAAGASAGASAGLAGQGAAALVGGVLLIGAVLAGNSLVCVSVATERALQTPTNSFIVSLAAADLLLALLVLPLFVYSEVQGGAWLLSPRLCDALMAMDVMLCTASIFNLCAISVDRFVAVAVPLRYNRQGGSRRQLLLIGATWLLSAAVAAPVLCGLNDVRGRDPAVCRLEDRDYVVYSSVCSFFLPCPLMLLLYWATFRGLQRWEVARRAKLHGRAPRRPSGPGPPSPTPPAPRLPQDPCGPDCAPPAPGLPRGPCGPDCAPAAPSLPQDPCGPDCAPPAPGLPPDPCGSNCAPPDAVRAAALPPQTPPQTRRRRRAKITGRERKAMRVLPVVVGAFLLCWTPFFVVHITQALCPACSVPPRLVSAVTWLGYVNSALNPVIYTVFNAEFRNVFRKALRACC
Method in brief: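 Radioligand displacement on human DRD4.4 from CHO-derived membranes, 1 hour incubation, bound counts read by filtration and scintillation. Primary screen in duplicate at 25 uM; actives followed up in concentration series.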

[15] = target: guinea pig Opioid, Kappa 1 Receptor (OpiateK), OPRK1 (gene 100135587) (UniProt P41144); test: NVS_GPCR_gOpiateK: NovaScreen (NVS) G Protein-Coupled Receptor Assay for guinea pig Opioid, Kappa 1 Receptor (OpiateK) (AID 2283252);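 further: radioligand displacement from kappa opioid receptor in guinea pig cerebellar membranes; active means reduced radioligand binding relative to DMSO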
Method in brief: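 Guinea pig cerebellar membranes, radioligand displacement with filter-based scintillation counting, 2 h after dosing. Primary screen single concentration 25 uM in duplicate; actives retested in concentration series; loss of binding fitted versus DMSO.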

[16] = target: Beta-2 adrenergic receptor (Homo sapiens) (UniProt P07550); test: NVS_GPCR_hAdrb2: NovaScreen (NVS) G Protein-Coupled Receptor Assay for human Adrenergic, Beta 2 Receptor (Adrb2) (AID 2283261)
Method in brief: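 Filter-based radioligand binding using receptor prepared from CHO cells, 1 h incubation, scintillation counting. Primary screen in duplicate at 25 uM, actives retested in concentration series; loss of binding relative to DMSO.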

Measured: AC50

CCCCCCCCCC
inactive: [1] | [2] | [3] | [4] | [5] | [6] | [7] | [8] | [9] | [10]

CCCCCCCCN(C)C
active: [7] 6.63 µM
inactive: [3] | [5] | [11]

OC(CCl)CCl
active: [12] 25 µM

CCCCCCCCCCCCCCCCOS(=O)(=O)O
active: [13] 4.26 µM | [4] 20.6 µM | [7] 15.6 µM | [9] 3.47 µM | [10] 3.6 µM | [14] 12.5 µM

c1ccc(C(O[C@@H]2CCCN(CCc3ccc4c(c3)OCO4)C2)c2ccccc2)cc1
inactive: [11]
active: [2] 10.1 µM | [3] 0.0261 µM | [4] 25 µM | [15] 3.06 µM | [5] 25 µM | [6] 20.7 µM | [7] 0.99 µM | [12] 18 µM | [9] 25 µM | [10] 2.51 µM | [16] 13.5 µM | [14] 14.8 µM

— PubChem BioAssay (EPA / NIEHS)
